Reference: the supplement of paper PMC8699584
Several values for one entry are separate records, joined by “and”; a condition that tells them apart may be missing. Identical values can stand only once. ± gives the standard deviation of the averaged measurements.

Columns and labels:
Molm13 = assay: cell viability relative to DMSO control (bortezomib = 0%); higher = less growth inhibition; details: 10 nM; 72 h
Procedure, shortened: (§1)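 Cell viability was assessed by CellTiter-Glo luminescence. Acute myeloid leukemia cells were seeded at 1000 cells per well in 50 µL on a 384-well library of 679 compounds at a single 10 nM dose for 72 h. Per-plate linear regression set DMSO-treated cells at 100% and positive-control-treated cells at 0%.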

Mv4-11 = assay: as above; details: 10 nM; 72 h
Procedure, shortened: as §1

Row | SMILES | cell viability (Molm13) | cell viability (Mv4-11)
1 | Cc1ccc(C(=O)Nc2ccc(CN3CCN(C)CC3)c(C(F)(F)F)c2)cc1C#Cc1cnc2[nH]ncc2c1 | -13.5 ± 5.7% | -14.8 ± 0.36%
2 | CCN(CC)CCCCNc1ncc2cc(-c3cc(OC)cc(OC)c3)c(NC(=O)NC(C)(C)C)nc2n1 | 114% and 117% | 113% and 119%
3 | CCCCCCCCCCCCc1ccc(S(=O)(=O)Nc2nncs2)cc1 | 108 ± 3% | 100 ± 2%
4 | Nc1ncnc2c1c(-c1cnc3[nH]ccc3c1)nn2C1CCCC1 | 118 ± 2.6% | 125 ± 14%
5 | CN(C)CCCn1cc(C2=C(c3c[nH]c4ccccc34)C(=O)NC2=O)c2ccccc21 [Bisindolylmaleimide I] | 94.6 ± 15% | 67.1 ± 44%
6 | Cn1cc(/C=C2\C(=O)Nc3cccnc32)c2ccccc21 | 104 ± 17% | 107 ± 3.6%
7 | C[C@H]1[C@H](C)CC[C@]2(C(=O)O[C@@H]3O[C@H](CO[C@@H]4O[C@H](CO)[C@@H](O[C@@H]5O[C@H](C)[C@H](O)[C@@H](O)[C@H]5O)[C@H](O)[C@H]4O)[C@@H](O)[C@H](O)[C@H]3O)CC[C@]3(C)C(=CC[C@@H]4[C@@]5(C)C[C@@H](O)[C@H](O)[C@@](C)(CO)[C@@H]5CC[C@]43C)[C@H]12 [Asiaticoside] | 108 ± 13% | 114 ± 2.9%
8 | COc1ccc2cc1Oc1ccc(cc1)C[C@H]1c3cc(c(OC)cc3CCN1C)Oc1c(O)c(OC)cc3c1[C@H](C2)N(C)CC3 [(+)-Fangchinoline] | 116 ± 13% | 114 ± 1.3%
9 | CN1C(=O)C(Cc2c[nH]c3ccccc23)NC1=S (stereo not given) [Necrostatin-1] | 106 ± 9.9% | 93.4 ± 10%
10 | CCCCCCCCCCCCCC#CC(=O)[C@@H]1COC(C)(C)N1C(=O)OC(C)(C)C | 108 ± 11% | 132 ± 1.6%
11 | COc1cc2nccc(Oc3ccc(NC(=O)Nc4ccc(F)cc4F)c(F)c3)c2cc1OC | 98.1 ± 2.7% | 103 ± 5.7%
12 | COc1cc(CCc2cc(NC(=O)c3ccc(N4CC(C)NC(C)C4)cc3)n[nH]2)cc(OC)c1 (stereo not given) | 102 ± 17% | 99.5 ± 2%
13 | O=C(c1ccc(F)c(F)c1Nc1ccc(I)cc1F)N1CC(O)([C@@H]2CCCCN2)C1 [Cobimetinib] | 87.1 ± 14% | 103.3 ± 0.5%
14 | Cc1ccc(NC(=O)c2ccc(CN3CCN(C)CC3)cc2)cc1Nc1nccc(-c2cccnc2)n1 [Imatinib (STI571)] | 97.6 ± 9.5% | 97.2 ± 9.2%
15 | Cn1cnc(N)c2ncnc1-2 [3-Methyladenine (3-MA)] | 98.3 ± 1.7% | 77.5 ± 24%
16 | COc1cc(/C=C(\C#N)C(N)=O)cc(CSc2nc3ccccc3s2)c1O | 112 ± 4.3% | 93.1 ± 5.8%
17 | CC(=O)O[C@H]1C(=O)[C@@]2(C)[C@H]([C@H](OC(=O)c3ccccc3)[C@]3(O)C[C@H](OC(=O)[C@H](O)[C@@H](NC(=O)c4ccccc4)c4ccccc4)C(C)=C1C3(C)C)[C@]1(OC(C)=O)CO[C@@H]1C[C@@H]2O [Paclitaxel] | -2.33 ± 4.8% | -3.89 ± 0.25%
18 | Cc1cn(-c2cc(NC(=O)c3ccc(C)c(Nc4nccc(-c5cccnc5)n4)c3)cc(C(F)(F)F)c2)cn1 [Nilotinib] | 124 ± 9.8% | 108 ± 16%
19 | Cc1ccc(Nc2nccc(N(C)c3ccc4c(C)n(C)nc4c3)n2)cc1S(N)(=O)=O [Pazopanib] | 101 ± 36% | 104 ± 4.1%
20 | N#Cc1c(NC(=O)c2cccc3ccccc23)sc2c1CCCC2 | 102 ± 21% | 114 ± 4.2%
21 | N#CC1(c2ccc(NC(=O)c3cccnc3NCc3ccncc3)cc2)CCCC1 [Apatinib] | 113 ± 10% | 110 ± 1.5%
22 | Cn1cnc2c(NCc3ccccc3)nc(NCCO)nc21 [Olomoucine] | 106 ± 16% | 104.2 ± 1%
23 | Cc1cccc(CC(=O)N2CCc3c2ccc(-c2cn(C)c4ncnc(N)c24)c3F)n1 | 114 ± 3.6% | 119 ± 22%
24 | CS(=O)(=O)CCNCc1ccc(-c2ccc3ncnc(Nc4ccc(OCc5cccc(F)c5)c(Cl)c4)c3c2)o1 [Lapatinib] | 96.5 ± 5.9% | 103.5 ± 0.39%
25 | CCN(CC)CCNC(=O)c1c(C)[nH]c(/C=C2\C(=O)Nc3ccc(F)cc32)c1C [Sunitinib] | 111 ± 26% | 117 ± 4.9%
26 | Cc1c(CN2CCN(S(C)(=O)=O)CC2)sc2c(N3CCOCC3)nc(-c3cnc(N)nc3)nc12 | 106 ± 16% | 107 ± 9.6%
27 | COc1cc(N2CCOCC2)ccc1Nc1ncc(Cl)c(Nc2ccccc2NS(C)(=O)=O)n1 | 108 ± 10% | 111 ± 24%
28 | CNC(=O)c1ccc(Nc2ncc(C(F)(F)F)c(NCc3nccnc3N(C)S(C)(=O)=O)n2)cc1 | 90.2 ± 16% | 99.5 ± 3.4%
29 | O=c1sn(-c2cccc3ccccc23)c(=O)n1Cc1ccccc1 [Tideglusib] | 116 ± 9.5% | 95.4 ± 20%
30 | CN(C)C(=O)c1cc2cnc(Nc3ccc(N4CCNCC4)cn3)nc2n1C1CCCC1 | 113 ± 12% | 113 ± 12%
